SMILES strings stand for the structures. Results filed as inconclusive are left out. The source made the active and inactive calls. The call rests on the fitted dose curve.

Chain of Vitamin D3 receptor (Homo sapiens) (P11473 whole entry, looked up): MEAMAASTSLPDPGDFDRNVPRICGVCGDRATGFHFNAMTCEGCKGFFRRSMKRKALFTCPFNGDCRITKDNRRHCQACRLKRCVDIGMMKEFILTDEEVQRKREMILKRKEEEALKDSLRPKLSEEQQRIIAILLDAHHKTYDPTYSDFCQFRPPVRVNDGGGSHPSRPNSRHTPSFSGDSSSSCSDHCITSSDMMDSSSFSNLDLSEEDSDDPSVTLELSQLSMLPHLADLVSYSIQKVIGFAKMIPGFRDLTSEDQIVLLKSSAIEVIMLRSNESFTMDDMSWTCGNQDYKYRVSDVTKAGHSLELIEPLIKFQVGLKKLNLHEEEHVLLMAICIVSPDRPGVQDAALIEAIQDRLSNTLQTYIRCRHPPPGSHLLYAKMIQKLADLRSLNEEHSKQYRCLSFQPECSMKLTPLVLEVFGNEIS

In the assay the target is Vitamin D3 receptor (Homo sapiens) (UniProt P11473). Put plainly: qHTS assay to identify small molecule agonists of the vitamin D receptor (VDR) signaling pathway (AID 743222). The note with it: HEK293T VDR-UAS-bla, beta-lactamase FRET ratio, 16 h; series mostly up to 63.5 µM. The text has this:
National Center for Advancing Translational Sciences [NCATS]
NIH Chemical Genomics Center [NCGC]
U.S. Environmental Protection Agency [EPA]
National Institutes of Environmental Health Sciences [NIEHS]
National Toxicology Program [NTP]
U.S. Food and Drug Administration [FDA]
The vitamin D receptor (VDR), a member of nuclear hormone receptor superfamily, plays a critical role in calcium homeostasis and bone metabolism. It is also involved in cell differentiation and growth, and thrombogenicity.
Tox21 Assay Protocol Summary:
VDR-bla cells were dispensed at 2,000 cells/6 uL/well into black wall/clear-bottom 1536-well plates using a Multidrop Combi (Thermo Fisher Scientific, Waltham, MA) dispenser. After the assay plates were incubated at a 37C and 5% CO2 for 4 h, 23 nL of compounds dissolved in DMSO, positive controls or DMSO only was transferred to the assay plate by a Pintool station (Kalypsys, San Diego, CA). The plates were incubated at 37C and 5% CO2 for 16 h. After 1 uL of LiveBLAzerTM B/G FRET substrate was added using a Bioraptr Flying Reagent Dispenser (FRD) workstation (Beckman Coulter, Indianapolis, IN, USA), the plates were incubated at room temperature for 2 h, and fluorescence intensity was measured by an Envision plate reader (PerkinElmer, Shelton, CT).
In general terms: qHTS replaces the single test concentration by a dilution series.
Take `C=C(C)C(=O)OCCOP(=O)(O)O`: the outcome was inactive.

On to `CCCCNc1ccc(C(=O)OCCN(CC)CC)cc1`, for which the outcome was inactive.

Regarding `FC(F)(F)c1ccccc1`, the result was inactive.

For the compound `CCCCNC(=S)NCCCC`, the outcome was inactive.

`C=CC1CO1` (stereo not given): the outcome was inactive.

As to `C[C@@H]1CN(c2c(F)c(F)c3c(=O)c(C(=O)O)cn(C4CC4)c3c2F)C[C@H](C)N1`, the outcome was inactive.

On to `CCc1cc(Cl)c(OC)c(C(=O)NC[C@@H]2CCCN2CC)c1O`, for which the outcome was inactive.

For `NNS(=O)(=O)c1ccc(Oc2ccc(S(=O)(=O)NN)cc2)cc1`, the result was inactive.

In the case of `Cc1onc(-c2ccccc2)c1C(=O)Cl`, the result was inactive.

`CC1(C)S[C@@H]2[C@H](NC(=O)C(C(=O)O)c3ccccc3)C(=O)N2[C@H]1C(=O)O` (stereo not given in full): the outcome was inactive.

Take `CCCc1c2oc(C(=O)O)cc(=O)c2cc2c(=O)cc(C(=O)O)n(CC)c12`: the outcome was inactive.

Regarding `Cc1ccc([N+](=O)[O-])c(N)c1`, the result was inactive.

Regarding `CC(=O)N(CC(O)CN(C(C)=O)c1c(I)c(C(=O)NCC(O)CO)c(I)c(C(=O)NCC(O)CO)c1I)c1c(I)c(C(=O)NCC(O)CO)c(I)c(C(=O)NCC(O)CO)c1I` (stereo not given), the outcome was inactive.

With `CC(C)Nc1nc(N)nc(Cl)n1`, the result was inactive.

With `CC(C)=CCCC(C)CCOC=O` (stereo not given), the result was inactive.

Take `CCCCN1C[C@H](O)[C@@H](O)[C@H](O)[C@H]1CO`: the outcome was inactive.

For the compound `CCOc1ccc(NC(N)=O)cc1`, the outcome was inactive.

Turning to `Cc1ccc(C=O)s1`, the outcome was inactive.

For `CC(C)(C)c1ccc(OC(=O)c2ccccc2O)cc1`, the result was inactive.

Regarding `O=C1C=CC(=O)O1`, the outcome was inactive.

`COC(=O)C(C)O` (stereo not given): the outcome was inactive.

`COC(=O)N[C@H](C(=O)N[C@@H](Cc1ccccc1)[C@@H](O)CN(Cc1ccc(-c2ccccn2)cc1)NC(=O)[C@@H](NC(=O)OC)C(C)(C)C)C(C)(C)C`: the outcome was inactive.

For `CC(=O)N[C@@H](CC(C)C)C(=O)O`, the outcome was inactive.

For the compound `Cc1ccc(C(C)C)cc1O`, the result was inactive.

As to `OCc1ccccc1O`, the outcome was inactive.

On to `O=C1CCCCCCCCCCC(=O)OCCO1`, for which the outcome was inactive.

For `CCCCc1ccc2nc(NC(=O)OC)[nH]c2c1`, the outcome was inactive.

Turning to `ICCc1ccccc1`, the result was inactive.

As to `C/C(=N\O)[C@@H](C)NCC(C)(C)CN[C@H](C)/C(C)=N/O`, the result was inactive.

In the case of `Cc1ncc(CO)c(CN)c1O`, the result was inactive.

For `NC(=O)NS(=O)(=O)c1ccc(Cl)cc1`, the outcome was inactive.

For the compound `CCCCCCCCc1ccc(S(=O)(=O)O)cc1`, the outcome was inactive.

In the case of `CO[C@@]1(NC(=O)CSCC#N)C(=O)N2C(C(=O)O)=C(CSc3nnnn3C)CS[C@@H]21`, the result was inactive.

With `CN(C)C(=O)NC1(c2ccccc2)CCN(CCC[C@]2(c3ccc(Cl)c(Cl)c3)CCCN(C(=O)c3ccccc3)C2)CC1`, the result was inactive.

With `O=S(=O)(O)C(F)(F)F`, the result was inactive.

With `CC(C)OC(C)C`, the result was inactive.

For the compound `CCOC(=O)COc1ccc2c(c1)CC(NCC(O)c1cccc(Cl)c1)CC2` (stereo not given), the result was inactive.

On to `O=CCCc1ccccc1`, for which the result was inactive.

As to `CCCCCCOc1ccc(N)cc1`, the result was inactive.

As for `COc1ccc2nc(NC(=O)Nc3ccccc3)sc2c1`, the result was inactive.

Source of the values: PubChem BioAssay (Tox21).
